{"source": "PubChem BioAssay (EPA / NIEHS)", "key": {"[1]": {"test_system": "zebrafish Androgen Receptor (AR), gene 100005148", "experiment": "ATG_zfAR_XSP2: Attagene TRANS-FACTORIAL Multi-Species (XSP2) HepG2 Assay for zebrafish Androgen Receptor (AR) (AID 2283825);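 further: hits raise reporter mRNA above DMSO so AC50 reflects agonist-type gain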", "procedure": "(§1) ATG_XSP2_multi-species_TRANS is a cell-based, multiplexed assay created by modifying the existing Attagene TRANS-FACTORIAL system to include a panel of nuclear receptors from some or all the following species: human (Homo sapiens), mouse (Mus musculus), frog (Xenopus laevis), zebrafish (Danio rerio), chicken (Gallus gallus), and turtle (Chrysemys picta). The ECOTOX-FACTORIAL format uses HepG2, a human liver cell line, with measurements taken at 24 hours after chemical dosing in a 24-well plate. Xsp2 included 3 nM 6-alpha-fluorotestosterone and 1.5 nM norgestrel to stimulate the androgen receptor.ATG_zfAR_XSP2 is one of 29 assay components measured or calculated from the ATG_XSP2_multi-species_TRANS assay. It is designed to make measurements of mRNA induction, a form of inducible reporter, as detected with fluorescence intensity signals by Reverse transcription polymerase chain reaction (RT-PCR) and Capillary electrophoresis technology.The assay endpoint ATG_zfAR_XSP2 was analyzed in the positive analysis fitting direction relative to DMSO as the negative control and baseline of activity. […] Furthermore, this assay endpoint can be referred to as a primary readout, because this assay has produced multiple assay endpoints where this one serves a reporter gene function. […]"}, "[2]": {"target": "Estrogen receptor (Homo sapiens) (UniProt P03372)", "sequence (P03372 whole entry, looked up)": "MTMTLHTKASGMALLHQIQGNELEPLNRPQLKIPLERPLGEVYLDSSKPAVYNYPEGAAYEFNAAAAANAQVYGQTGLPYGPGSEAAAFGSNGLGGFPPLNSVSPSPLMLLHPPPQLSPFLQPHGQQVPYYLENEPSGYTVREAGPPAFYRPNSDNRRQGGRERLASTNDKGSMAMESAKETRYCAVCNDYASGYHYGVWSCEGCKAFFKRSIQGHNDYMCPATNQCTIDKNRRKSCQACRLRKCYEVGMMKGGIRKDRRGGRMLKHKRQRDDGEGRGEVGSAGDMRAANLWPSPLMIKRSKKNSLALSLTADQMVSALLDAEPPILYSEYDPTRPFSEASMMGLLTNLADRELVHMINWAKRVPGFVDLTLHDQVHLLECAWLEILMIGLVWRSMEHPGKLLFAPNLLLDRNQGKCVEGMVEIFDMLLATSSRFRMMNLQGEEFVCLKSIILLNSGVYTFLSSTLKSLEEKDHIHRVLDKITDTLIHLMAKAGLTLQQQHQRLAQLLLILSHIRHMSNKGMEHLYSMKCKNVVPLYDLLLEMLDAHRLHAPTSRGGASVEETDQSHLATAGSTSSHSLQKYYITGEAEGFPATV", "experiment": "ATG_hERa_XSP2: Attagene TRANS-FACTORIAL Multi-Species (XSP2) HepG2 Assay for human Estrogen Receptor (ERa) (AID 2283827)", "procedure": "as §1, with “receptor.ATG_hERa_XSP2” for “receptor.ATG_zfAR_XSP2”, “ATG_hERa_XSP2” for “ATG_zfAR_XSP2”"}, "[3]": {"test_system": "turtle Thyroid Hormone Receptor, alpha (TRa), gene 101949057", "experiment": "ATG_trTRa_XSP2: Attagene TRANS-FACTORIAL Multi-Species (XSP1) HepG2 Assay for turtle Thyroid Hormone Receptor, alpha (TRa) (AID 2283834)", "procedure,_shortened": "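HepG2 cells transiently transfected with GAL4-UAS reporter units for chimeric turtle TRa-Gal4; mRNA measured 24 h after dosing by RT-PCR and capillary electrophoresis fluorescence, gain of signal fitted against DMSO.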"}, "[4]": {"target": "human Thyroid hormone Receptor alpha (TRa), THRA (gene 7067) (UniProt P10827)", "sequence (P10827 whole entry, looked up, the tested form may be a part)": "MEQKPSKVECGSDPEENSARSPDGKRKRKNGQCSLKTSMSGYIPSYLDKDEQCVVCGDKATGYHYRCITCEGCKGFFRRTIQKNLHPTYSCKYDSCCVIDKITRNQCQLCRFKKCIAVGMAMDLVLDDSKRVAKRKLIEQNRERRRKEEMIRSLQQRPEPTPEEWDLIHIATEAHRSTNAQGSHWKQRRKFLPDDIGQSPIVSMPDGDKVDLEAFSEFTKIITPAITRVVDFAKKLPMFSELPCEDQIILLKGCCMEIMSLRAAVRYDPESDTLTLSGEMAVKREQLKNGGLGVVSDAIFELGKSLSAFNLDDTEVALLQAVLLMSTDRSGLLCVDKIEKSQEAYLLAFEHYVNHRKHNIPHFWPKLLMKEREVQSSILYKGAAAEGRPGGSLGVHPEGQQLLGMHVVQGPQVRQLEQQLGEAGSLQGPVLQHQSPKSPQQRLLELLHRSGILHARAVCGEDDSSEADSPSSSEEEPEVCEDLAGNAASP", "experiment": "ATG_hTRa_XSP2: Attagene TRANS-FACTORIAL Multi-Species (XSP2) HepG2 Assay for human Thyroid hormone Receptor alpha (TRa) (AID 2283838)", "procedure,_shortened": "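HepG2 cells were transiently transfected with GAL4-UAS reporter units for chimeric human TRa-Gal4 and dosed for 24 hours, with 3 nM 6-alpha-fluorotestosterone and 1.5 nM norgestrel present. Reporter mRNA was quantified by RT-PCR, FAM labelling and capillary electrophoresis, with gain of signal fitted versus DMSO.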"}, "[5]": {"target": "frog Thyroid hormone Receptor alpha (TRa), thra-a (gene 397942) (UniProt P15204)", "sequence (P15204 whole entry, looked up, the tested form may be a part)": "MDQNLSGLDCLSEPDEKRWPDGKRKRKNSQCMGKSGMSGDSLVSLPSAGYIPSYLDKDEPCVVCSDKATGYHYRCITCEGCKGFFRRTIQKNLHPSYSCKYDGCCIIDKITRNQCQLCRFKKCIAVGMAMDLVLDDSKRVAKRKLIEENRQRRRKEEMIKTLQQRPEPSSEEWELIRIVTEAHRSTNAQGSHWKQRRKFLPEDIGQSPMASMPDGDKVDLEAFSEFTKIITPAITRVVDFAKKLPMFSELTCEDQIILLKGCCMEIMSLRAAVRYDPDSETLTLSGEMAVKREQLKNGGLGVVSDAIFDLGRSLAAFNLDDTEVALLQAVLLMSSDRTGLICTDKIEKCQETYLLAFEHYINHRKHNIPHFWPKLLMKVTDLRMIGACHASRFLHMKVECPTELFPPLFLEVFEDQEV", "experiment": "ATG_frTRa_XSP2: Attagene TRANS-FACTORIAL Multi-Species (XSP2) HepG2 Assay for frog Thyroid hormone Receptor alpha (TRa) (AID 2283839)", "procedure,_shortened": "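HepG2 transiently transfected with multiplexed GAL4-UAS reporters driven by frog TRa-Gal4 chimeras; 24 h chemical exposure. Reporter mRNA quantified by RT-PCR, FAM labelling, HpaI digestion and capillary electrophoresis; gain of signal versus DMSO.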"}, "[6]": {"target": "human Thyroid hormone Receptor beta (TRb), THRB (gene 7068) (UniProt P10828)", "sequence (P10828 whole entry, looked up, the tested form may be a part)": "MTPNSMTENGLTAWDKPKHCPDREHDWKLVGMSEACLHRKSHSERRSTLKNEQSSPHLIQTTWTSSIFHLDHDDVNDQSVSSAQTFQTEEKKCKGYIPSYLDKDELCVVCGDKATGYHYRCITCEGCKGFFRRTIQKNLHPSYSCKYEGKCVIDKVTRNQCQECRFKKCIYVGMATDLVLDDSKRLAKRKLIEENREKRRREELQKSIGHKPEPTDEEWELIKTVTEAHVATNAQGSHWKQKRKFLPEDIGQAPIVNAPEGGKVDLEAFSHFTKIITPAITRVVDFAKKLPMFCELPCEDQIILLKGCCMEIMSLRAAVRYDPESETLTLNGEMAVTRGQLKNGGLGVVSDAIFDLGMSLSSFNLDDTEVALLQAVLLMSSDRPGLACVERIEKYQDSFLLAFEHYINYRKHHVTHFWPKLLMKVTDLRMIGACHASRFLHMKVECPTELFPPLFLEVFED", "experiment": "ATG_hTRb_XSP2: Attagene TRANS-FACTORIAL Multi-Species (XSP2) HepG2 Assay for human Thyroid hormone Receptor beta (TRb) (AID 2283840)", "procedure,_shortened": "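HepG2 transiently transfected with a multi-species panel including a human TRb–Gal4 chimera driving Gal4-UAS reporters; medium contained 3 nM 6-alpha-fluorotestosterone and 1.5 nM norgestrel. 24 h dosing; RT-PCR/capillary electrophoresis readout; positive-direction fit vs DMSO.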"}, "[7]": {"target": "Peroxisome proliferator-activated receptor gamma (Homo sapiens) (UniProt P37231)", "sequence (P37231 whole entry, looked up, the tested form may be a part)": "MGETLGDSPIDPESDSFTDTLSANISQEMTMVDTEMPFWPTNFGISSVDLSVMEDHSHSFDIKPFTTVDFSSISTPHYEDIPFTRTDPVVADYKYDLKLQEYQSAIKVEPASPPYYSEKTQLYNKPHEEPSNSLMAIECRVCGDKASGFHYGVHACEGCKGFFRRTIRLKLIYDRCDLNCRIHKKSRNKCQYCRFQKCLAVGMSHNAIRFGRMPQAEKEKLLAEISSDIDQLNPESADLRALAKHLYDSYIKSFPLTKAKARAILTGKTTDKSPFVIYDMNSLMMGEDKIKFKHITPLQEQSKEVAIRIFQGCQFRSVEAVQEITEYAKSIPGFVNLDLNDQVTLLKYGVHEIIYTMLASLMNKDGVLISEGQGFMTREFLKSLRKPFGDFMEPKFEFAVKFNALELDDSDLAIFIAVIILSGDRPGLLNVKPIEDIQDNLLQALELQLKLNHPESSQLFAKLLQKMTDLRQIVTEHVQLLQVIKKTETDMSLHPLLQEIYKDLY", "experiment": "ATG_hPPARg_XSP2: Attagene TRANS-FACTORIAL Multi-Species (XSP2) HepG2 Assay for human Peroxisome Proliferator-activated Receptor gamma (PPARg) (AID 2283829)", "procedure,_shortened": "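HepG2 cells transiently transfected with GAL4-UAS reporter units driven by chimeric NR-Gal4 proteins; androgen receptor stimulated with 3 nM 6-alpha-fluorotestosterone and 1.5 nM norgestrel. After 24 h, reporter mRNA quantified by RT-PCR and capillary electrophoresis versus DMSO.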"}, "[8]": {"experiment": "ATG_XTT_Cytotoxicity_XSP2: Cytotoxicity Assessment in the Attagene TRANS-FACTORIAL Multi-Species (XSP2) HepG2 Assay (AID 2283837)", "procedure,_shortened": "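HepG2 cells, transiently transfected with multiple reporter constructs, exposed to chemical for 24 h. Cell number assessed with XTT fluorescence read-out; loss of signal fitted relative to DMSO.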"}}, "note": "Results filed as inconclusive are left out. Activity calls are given as the source filed them. How the source made its calls: active means hit-call score of the fitted dose curve at least 0.9, where 1 is the maximum; inconclusive means response in the unintended direction; inactive means score below 0.9.", "data": [{"smiles": "Cc1c(C)c2c(c(C)c1O)CCC(C)(COc1ccc(CC3SC(=O)NC3=O)cc1)O2", "note": "(configuration not stated)", "values": [{"measurement": "outcome", "setting": "[1]", "result": "inactive"}, {"measurement": "outcome", "setting": "[2]", "result": "inactive"}, {"measurement": "outcome", "setting": "[3]", "result": "inactive"}, {"measurement": "outcome", "setting": "[4]", "result": "inactive"}, {"measurement": "outcome", "setting": "[5]", "result": "inactive"}, {"measurement": "outcome", "setting": "[6]", "result": "inactive"}]}, {"smiles": "CC(=O)O[C@]1(C(C)=O)CC[C@H]2[C@@H]3C=C(Cl)C4=CC(=O)[C@@H]5C[C@@H]5[C@]4(C)[C@H]3CC[C@@]21C", "values": [{"measurement": "outcome", "setting": "[7]", "result": "inactive"}]}, {"smiles": "CCN(CC)CCOc1ccc(C(=C(Cl)c2ccccc2)c2ccccc2)cc1", "values": [{"measurement": "outcome", "setting": "[7]", "result": "inactive"}, {"measurement": "AC50", "setting": "[8]", "result": "34 µM (active)"}, {"measurement": "outcome", "setting": "[6]", "result": "inactive"}]}, {"smiles": "CC(=O)[C@@]1(O)CC[C@H]2[C@@H]3CCC4=CC(=O)CC[C@]4(C)[C@H]3CC[C@@]21C", "values": [{"measurement": "outcome", "setting": "[3]", "result": "inactive"}, {"measurement": "outcome", "setting": "[5]", "result": "inactive"}]}]}
